HP1b chromo inh: inhibitors of HP1-beta chromodomain binding to methylated histone tails; AID 540317; AlphaScreen HP1-beta / biotin-H3K9me3 peptide binding; 390,000 compounds, 0.56% hits; P83916; Potency, µM (series often up to 114 µM), inactives show at the highest dose activity change, negative = inhibition, usual class: inhibitors; note: nearly all actives have a fitted effect of over 70% in size
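AlphaScreen: HP1-beta (50 nM) preformed 30 min with biotin-H3(1-18)K9me3 peptide (50 nM) in PBS pH 7.4, 0.01% Tween-20. Compound added for 30 min at RT, then streptavidin donor/nickel chelate acceptor beads (10 ug/mL) for 30 min.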
PLK1 PBD block: inhibitors of human PLK1 polo-box domain binding; P53350; Plk1 PBD binding of FITC phosphopeptide, fluorescence polarization; Potency, µM, without a hit: max response, negative = inhibition, hits mostly inhibitors; 360,000 compounds, 2.8% hits; AID 720504; note: series mostly up to about 57 µM; % is set by controls: 0 for no effect and ±100 for the full control effect; nearly all actives have a fitted effect of over 65% in size
BAZ2B inh: inhibitors of human BAZ2B bromodomain; AlphaScreen BAZ2B-H3K14Ac peptide displacement; Potency, µM (doses to about 114 µM), for inactives: top-dose activity change, negative = inhibition, most hits filed as inhibitors; 360,000 compounds, 4.4% hits; AID 504333; note: % is set by controls: 0 for no effect and ±100 for the full control effect; nearly all actives have a fitted effect of over 60% in size
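Complex of BAZ2B and biotin-H3K14Ac (50 nM apiece) forms over 30 min at RT, then faces library compounds up to 110 uM for another 30 min; AlphaScreen beads added, 20 min dark incubation, luminescence read.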
VDR inh: inhibitors of human vitamin D receptor; P11473; VDR-SRC2-3 peptide fluorescence polarization, 2 h; Potency, µM, without a hit: max response, negative = inhibition, actives largely listed as inhibitors; 400,000 compounds, 0.93% hits; AID 504847; note: % is set by controls: 0 for no effect and ±100 for the full control effect
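VDR–SRC2-3 interaction, FP format. Cmpds 23 nl via pintool, brief spin, 2 h ambient incubation.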
JMJD2A Tudor: inhibitors of human JMJD2A Tudor domain; O75164; AlphaScreen JMJD2A-Tudor / H3K4me3 peptide binding; Potency, µM (top dose mostly 114 µM), without a hit: at the highest dose activity change, negative = inhibition, hits mostly inhibitors; 390,000 compounds, 4.4% hits; AID 504339; note: % is set by controls: 0 for no effect and ±100 for the full control effect; nearly all actives have a fitted effect of over 50% in size
Target sequence (O75164 whole entry, looked up, the tested form may be a part): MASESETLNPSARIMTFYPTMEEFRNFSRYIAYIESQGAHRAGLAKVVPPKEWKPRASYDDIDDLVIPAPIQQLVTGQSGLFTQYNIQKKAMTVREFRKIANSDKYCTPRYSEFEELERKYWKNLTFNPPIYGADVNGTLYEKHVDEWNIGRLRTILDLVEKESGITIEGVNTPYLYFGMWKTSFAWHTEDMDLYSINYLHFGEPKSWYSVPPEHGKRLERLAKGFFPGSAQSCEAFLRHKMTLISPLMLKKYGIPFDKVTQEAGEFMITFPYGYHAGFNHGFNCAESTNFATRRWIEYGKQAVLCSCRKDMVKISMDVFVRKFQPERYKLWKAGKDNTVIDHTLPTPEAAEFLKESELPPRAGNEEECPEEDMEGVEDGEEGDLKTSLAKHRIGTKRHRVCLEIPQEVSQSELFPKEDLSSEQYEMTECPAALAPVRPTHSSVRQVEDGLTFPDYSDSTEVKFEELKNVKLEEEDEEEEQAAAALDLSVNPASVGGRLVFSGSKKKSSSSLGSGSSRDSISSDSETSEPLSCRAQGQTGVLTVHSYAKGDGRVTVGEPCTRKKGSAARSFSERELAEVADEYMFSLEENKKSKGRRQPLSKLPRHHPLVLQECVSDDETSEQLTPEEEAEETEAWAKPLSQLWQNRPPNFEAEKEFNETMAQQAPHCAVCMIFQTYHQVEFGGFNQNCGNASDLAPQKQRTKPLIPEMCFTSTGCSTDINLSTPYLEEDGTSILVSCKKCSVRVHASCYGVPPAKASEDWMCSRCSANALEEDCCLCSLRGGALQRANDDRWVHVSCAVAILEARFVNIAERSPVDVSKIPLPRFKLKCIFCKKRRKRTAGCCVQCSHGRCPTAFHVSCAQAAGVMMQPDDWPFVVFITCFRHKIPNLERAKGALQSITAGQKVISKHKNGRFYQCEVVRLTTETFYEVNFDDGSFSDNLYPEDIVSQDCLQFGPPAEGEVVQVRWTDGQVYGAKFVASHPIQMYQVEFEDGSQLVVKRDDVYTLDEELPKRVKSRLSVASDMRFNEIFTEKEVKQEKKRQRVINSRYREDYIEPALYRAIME
G9a block: G9a (human) methyltransferase inhibition | Q96KQ7 | G9a H3K9 monomethylation, AlphaScreen, 2 h | Potency, µM (doses to about 102 µM), inactives show at the highest dose activity, negative = inhibition, most hits filed as inhibitors | 350,000 compounds, 8.8% hits | AID 504332; note: % is set by controls: 0 for no effect and ±100 for the full control effect; nearly all actives have a fitted effect of over 75% in size
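AlphaScreen read-out: biotin-H3K9 peptide (500 nM) methylation by 20 nM enzyme with 20 uM SAM, 2 h at room temperature after 15 min compound preincubation; anti-monomethyl H3K9 antibody plus donor/acceptor beads, 10 min dark.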
Starred values were filed as active, the others as inactive; ? = inconclusive; nt = not tested or not shown; [ ] = dose if it differs, or a comment. Most compounds without a hit are left out; they make up all but 11% or so of the library. Calls come from the whole dose curve; as a rule, active = well fitted curve in the direction sought with a large enough effect; inconclusive = small, poorly fitted or top-dose-only effect, or another doubt; inactive = no such curve, though single readings can be large; an effect the other way counts as inactive or inconclusive. Potency is the fitted concentration of half-maximal effect.

SMILES | HP1b chromo inh | PLK1 PBD block | BAZ2B inh | VDR inh | JMJD2A Tudor | G9a block
O=C(Nc1sc2c(c1C(=O)O)CCC2)c1ccc(F)cc1 | 19% | -23% | ? | 2% | -19% | 40µM*
CCCCn1c(N)c(N(CC(C)C)C(=O)CSCC(=O)Nc2ccc(OC)cc2)c(=O)[nH]c1=O | 4% | -4% | 12% | -4% | -20% | -45%
Cc1ccc(C(=O)Nc2cccc(NC(=O)c3ccc(C)c([N+](=O)[O-])c3)n2)cc1[N+](=O)[O-] | -10% | 3% | 2% | -7% | -33% | 8%
COc1ccc(-n2nnc3c(SC(C(C)=O)C(=O)N(C)C)ncnc32)cc1 (stereo unspecified) | ? | 24µM* | -26% | 7.1µM* | -32% | nt
COc1ccc(-c2ccccc2)cc1NC(=O)[C@@H]1O[C@H](CO)[C@@H](O)[C@H]1O | nt | -8% | nt | nt | nt | nt
COc1ccc(-n2c(Cc3cccn3C)nnc2SCC(=O)Nc2ccc(C)c(Cl)c2)cc1 | -8% | 0% | ? | 4% | ? | 45µM*
Cc1nc(C)c(-c2ccc(SCC(=O)Nc3ccccc3)nn2)s1 | 33% | -3% | -1% | 22% | 8% | 79µM*
O=C(/C=C/c1ccccc1)NC(=S)Nc1ccccc1 | 5% | -12% | 7% | -12% | -8% | -4%[0.501 µM]
O=C(CC1C(=O)OCCN1Cc1ccccc1)Nc1cccc(Cl)c1 (stereo unspecified) | 51% | nt | -4% | 1% | 1% | ?
O=C(Cc1ccc(Cl)cc1)NNC(=S)NC(=O)c1cccs1 | 2% | -9% | -12% | -10% | -23% | 35µM*
CCc1ccc(NC(=O)C2CCN(c3nn4c(=O)cc(C)nc4s3)CC2)cc1 | 28% | nt | -2% | 7% | -8% | 9%[59 µM]
O=C(NCCc1ccc(Cl)cc1)C1CCC(=O)N1C1CCCC1 (stereo unspecified) | 21% | -4% | -37% | 1% | 2% | 45µM*
COc1ccc(Cl)cc1S(=O)(=O)N1CCC(C(=O)NCc2ccco2)CC1 | 11% | -6% | ? | -7% | -10% | -20%
O=C(CSc1nnc2scc(-c3ccc(Cl)cc3)n12)NCc1ccco1 | 7% | -4% | 4% | -9% | -20% | 26%[59 µM]
Cc1nc(NCc2ccco2)c2c(C)c(C)sc2n1 | ? | -1% | 28µM* | 1% | 3.2µM* | 8.9µM*
Nc1ccc2nc[nH]c2c1 | 6% | ? | -35% | 3% | ? | 50µM*
O=C(Nc1ccc(C(F)(F)F)cc1)C1CCCCN1S(=O)(=O)c1ccccc1 (stereo unspecified) | 42% | -11% | 1% | -23% | -10% | 1%[2.33 µM]
Cc1cc(C)nc(SC2CC(=O)N(c3ccc(Br)cc3)C2=O)n1 (stereo unspecified) | 53% | -5% | -15% | -2% | -2% | 40µM*
O=C(NCCc1ccccc1)c1cc2sccc2n1Cc1ccccc1 | -7% | ? | 89µM* | ? | ? | 3%
CC1(C)CC(=O)C2=C(C1)N(c1cccc(Cl)c1)C(=O)NC2(C(F)(F)F)C(F)(F)F | 28% | -11% | 9% | -5% | -7% | 14%[2.33 µM]
COc1cc(/C=N/n2c(-c3cc(C)[nH]n3)n[nH]c2=S)ccc1O | 47% | -6% | -27% | 9% | ? | 4µM*
CNC1=C([N+](=O)[O-])CC([N+](=O)[O-])=C(N2CCNCC2)N1C | 9% | -16% | -1% | 10% | -12% | 45µM*
Cc1ccc(Cn2c(=O)n(Cc3ccc(C(=O)NC4CCN(Cc5ccccc5)CC4)cc3)c(=O)c3ccccc32)cc1 | 7% | nt | 4% | 6% | -20% | 11%[59 µM]
O=C1CSC(=S)N1/N=C/c1ccc(C(F)(F)F)cc1 | 12% | ? | -15% | ? | -31% | 79µM*
CCOc1ccccc1NS(=O)(=O)c1ccc2c(c1)oc(=O)n2C | 41% | nt | -14% | -9% | 3% | -23%[59 µM]
SMILES | HP1b chromo inh | PLK1 PBD block | BAZ2B inh | VDR inh | JMJD2A Tudor | G9a block
CCNC(=O)c1ccccc1SCC(=O)Nc1ccc(F)cc1 | -7% | 9.5µM* | -25% | ? | 13µM* | -34%
CC(C)CCN1C(=O)c2ccc(C(=O)Nc3ccccc3C(=O)O)cc2C1=O | 5% | -23% | -8% | -16% | -24% | -15%
COc1ccc(NC2=Nc3cccc4cccc2c34)cc1OC | -18% | 2% | -39%[57.1 µM] | 20% | ? | ?
C=CCOc1ccc(C(=O)/C=C2/C(=O)Nc3ccccc32)cc1 | 36% | -8% | -39% | ? | -17% | ?
CC(C)(C)c1cc(Cl)ccc1OCCOCCN1CCCC1 | -31% | -10% | ? | -2% | 20µM* | 25µM*
COc1ccc(-c2cc(C(=O)N3CCc4ccccc4C3)no2)cc1 | 7%[57 µM] | -12% | -2% | -16% | -4% | 18%[59 µM]
O=C(NCc1ccncc1)c1csc([C@@H]2C[C@H](O)[C@@H](CO)O2)n1 | nt | -16% | nt | nt | nt | nt
CCOc1ccc(OCCC(=O)OCC(=O)Nc2ccc(N3CCOCC3)cc2)cc1 | 20% | -1% | -30% | 6% | -24% | ?
CN(C)CCNC(=S)Nc1ccc(-c2nc3ccccc3[nH]2)cc1 | 55% | -10% | -8% | -22% | -15% | 50µM*
O=C(Oc1cccc2cccnc12)c1ccc(Br)o1 | 29% | -1% | 50µM* | 5% | -23% | ?
O=C(NC(=S)Nc1ccc(NC(=O)c2ccco2)cc1)c1ccccc1 | -9% | -17% | 0% | -6% | 35µM* | ?
Cc1cccc(NS(=O)(=O)c2ccc3[nH]c(=O)cc(C(=O)OC(C)C(=O)Nc4ccc([N+](=O)[O-])cc4)c3c2)c1 (stereo unspecified) | 2% | -1% | -36% | -27% | ? | 45µM*
Cc1ccccc1-n1c(-c2ccco2)n[nH]c1=S | -10% | -2% | -9% | -7% | 3.2µM* | 7.1µM*
CC(C)N(c1ccccc1)c1ccc(NC(=S)NCCN(C)C)cc1 | -9% | -6% | -23% | -13% | -35% | 45µM*
Cc1cc(C)c(NC(=O)c2cc3c(nc4sccn43)s2)c(C)c1 | 38% | -20% | -3% | -4% | 2% | 50µM*
COc1ccc(NC(=O)c2ccc(Cl)c(S(=O)(=O)NCC3CCCO3)c2)c(OC)c1 (stereo unspecified) | 11% | 0% | -23% | -2% | -22% | 9%
CCCN(CCC)CCCNC(=S)Nc1ccc2nc(N3CCN(CC)CC3)cc(C)c2c1 | 11%[57 µM] | 2% | -7% | 0% | -3% | 50µM*
CCc1ccc2oc(-c3cc(NC(=O)c4cc([N+](=O)[O-])ccc4N4CCOCC4)ccc3Cl)nc2c1 | -5% | nt | ? | -15% | -33% | ?
Cc1n[nH]c(=O)nc1N/N=C/c1ccco1 | 14% | -11% | 25µM* | -20% | ? | -40%
CCN(CC)S(=O)(=O)c1ccc2oc(C(=O)NCCN3CCOCC3)c(C)c2c1 | 4% | 27µM* | 10% | -16% | -31%[57.1 µM] | -6%[59 µM]

Screens: PubChem, National Center for Advancing Translational Sciences (NCATS)
